Compound activity deposited in PubChem by National Center for Advancing Translational Sciences (NCATS).
Most compounds without a hit are left out; they make up all but 3.1% or so of the library.
IDH1 R132H inh: inhibitors of human mutant IDH1 R132H | 390,000 compounds, 0.093% hits | IDH1-R132H enzyme, NADPH consumption, diaphorase/resazurin fluorescence | Potency, µM (highest dose often 76.6 µM), for inactives: at the highest dose activity change, negative = inhibition, most hits filed as inhibitors | O75874; note: % is set by controls: 0 for no effect and ±100 for the full control effect; nearly all actives have a fitted effect of over 65% in size
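IDH1-R132H (0.5 ug/mL dispensed) in pH 7.5 Tris buffer was preincubated 30 min with compound, then given a substrate mix of 0.016 mM NADPH and 2 mM alpha-KG for 80 min at room temperature; remaining NADPH was read by diaphorase/resazurin fluorescence.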
Nrf2 inh: blocks Nrf2 signaling. A549 ARE-Fluc reporter, luciferase luminescence, 18-24 h. Potency, µM (doses to about 46 µM), for the others: at the highest dose activity change, negative = inhibition, most hits filed as inhibitors. 360,000 compounds, 2.1% hits; note: % is set by controls: 0 for no effect and ±100 for the full control effect; nearly all actives have a fitted effect of over 60% in size
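Reporter: ARE-Fluc in A549. Exposure: 18-24 h, 37 °C, 5% CO2, 5% FBS OPTI-MEM. Readouts: fluorescent cytotoxicity (CellTiter-Fluor), then luminescent Nrf2 signal after BugLite.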
Mito fusion act: inhibitors of mitochondrial division or activators of mitochondrial fusion; S. cerevisiae fusion-defective mutant growth rescue, CellTiterGlo 48 h; Potency, µM (series often up to 46.1 µM), for the others: at the top dose growth rescue (activation), hits mostly activators; 320,000 compounds, 0.23% hits; AID 485298; note: % of control where 0% means no effect; nearly all actives have a fitted effect of over 45% in size
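Compounds are tested for their ability to restore growth of mitochondrial fusion-defective yeast strains at non-permissive 37C in YPEG medium over 48 hours. Viability is quantified by luciferase luminescence.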
TrxR1 substrate: is turned over as a substrate by rat TrxR1 | purified TrxR1 substrate turnover, NADPH consumption readout | Potency, µM (top dose mostly 114 µM), for inactives: top-dose activity change, negative = substrate turnover | O89049 | 390,000 compounds, 0.01% hits; note: % is set by controls: 0 for no effect and ±100 for the full control effect; nearly all actives have a fitted effect of over 50% in size
Target sequence (O89049 whole entry, looked up): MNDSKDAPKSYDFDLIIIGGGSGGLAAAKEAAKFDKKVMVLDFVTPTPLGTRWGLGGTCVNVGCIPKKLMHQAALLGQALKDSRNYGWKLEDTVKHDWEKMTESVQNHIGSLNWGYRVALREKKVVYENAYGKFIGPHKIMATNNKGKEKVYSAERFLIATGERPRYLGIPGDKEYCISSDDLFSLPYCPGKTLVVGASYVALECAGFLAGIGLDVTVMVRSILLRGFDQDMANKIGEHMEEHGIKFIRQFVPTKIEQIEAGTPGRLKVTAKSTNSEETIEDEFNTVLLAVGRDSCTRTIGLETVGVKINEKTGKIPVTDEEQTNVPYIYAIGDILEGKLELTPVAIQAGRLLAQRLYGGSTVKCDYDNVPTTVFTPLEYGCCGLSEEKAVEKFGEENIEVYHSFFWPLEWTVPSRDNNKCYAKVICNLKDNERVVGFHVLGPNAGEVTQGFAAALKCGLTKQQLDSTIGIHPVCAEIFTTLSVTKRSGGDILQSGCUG
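Rat TrxR1, dispensed at 90 nM, was prereduced with 400 uM NADPH (final) for 5 min at ~22 deg C, then incubated with compound 15 min before 400 uM selenite. A first-read NADPH fluorescence drop versus no-compound background flagged substrates.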
TrxR1 inh: inhibitors of rat thioredoxin reductase 1 | O89049 | recombinant rTrxR1, NADPH fluorescence consumption, selenite substrate | Potency, µM (doses to about 114 µM), for inactives: top-dose activity change, negative = inhibition, hits mostly inhibitors | 390,000 compounds, 1% hits | AID 588453; note: % is set by controls: 0 for no effect and ±100 for the full control effect; nearly all actives have a fitted effect of over 65% in size
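Rat TrxR1 (90 nM in the dispensed reagent) was pre-reduced with 400 uM NADPH for 5 min at room temperature, then incubated with compound for 15 min. After 400 uM selenite was added, NADPH fluorescence (Ex 340/Em 450 nm) was followed for 8 min.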
A549 tox: kills or reduces viability of A549 cells in Nrf2 counter-screen. A549 ARE-Fluc cells, CellTiter-Fluor viability, 18-24 h. Potency, µM (top dose mostly 46 µM), inactives show at the top dose activity change, negative = cytotoxicity, usual class: inhibitors. 390,000 compounds, 0.16% hits. AID 504648; note: % is set by controls: 0 for no effect and ±100 for the full control effect
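A549 ARE-Fluc cells in 5% FBS OPTI-MEM, 5000 cells/well, rested 2 h then exposed to compounds in concentration-response for 18-24 h at 37 °C. Viability by CellTiter-Fluor fluorescence (Ex 405/Em 525) after 30 min; luciferase luminescence (BugLite, 15 min, RT) read afterwards.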
An asterisk follows results filed as active; ? = inconclusive; · = no result given; ! = not confirmed by another sample; [ ] = another dose, or the depositor's remark. Calls come from the whole dose curve; as a rule, active = well fitted curve in the direction sought with a large enough effect; inconclusive = small, poorly fitted or top-dose-only effect, or another doubt; inactive = no such curve, though single readings can be large; an effect the other way counts as inactive or inconclusive. Potency is the fitted concentration of half-maximal effect.

SMILES | IDH1 R132H inh | Nrf2 inh | Mito fusion act | TrxR1 substrate | TrxR1 inh | A549 tox
O=C(Cc1ccc(Cl)cc1Cl)Nc1ccncc1Cl | 5% | 9.2µM* | -2% | 4% | 24% | 2%
Cc1ccn2c(Nc3ccc(F)cc3)c(-c3ccccn3)nc2c1 | 2% | 16µM* | · | -11% | -10% | ?
C=CCN1c2ccc(Br)cc2C(=O)CS1(=O)=O | -14% | 6% | -3% | 4% | 7.1µM* | -1%
Nc1nc(SCC(=O)Nc2cccc(Oc3ccccc3)c2)n[nH]1 | 7% | 16µM* | -3% | 5% | 31% | -3%
Cc1ccc(NC(=O)Cc2nc(-c3c[nH]c(C(=O)N4CCCC4)c3)cs2)c(C)c1 | -5% | 21µM* | 3% | 3% | -5% | 0%
Cn1c(C(=O)N2CCN(c3ccc(Cl)cc3)CC2)cc2c(=O)[nH]c3ccccc3c21 | -1% | ? | 3% | 4%[57.1 µM] | 3%[57.1 µM] | -27%
CCc1c(C)sc2c1CCN(C(=O)Nc1ccccc1Cl)C2c1ccc(OC)cc1 (centres undefined) | 0% | · | · | 2%[57.1 µM] | 15%[57.1 µM] | 15%
O=C(c1ccc([N+](=O)[O-])o1)N1CCc2ccccc21 | 7% | 1% | -15% | -7%[57.1 µM] | -21%[57.1 µM] | -7%
CC(=O)Nc1cccc(NC(=O)CSc2ccc(-c3ccco3)nn2)c1 | 7% | 17% | 4% | -4% | 56µM* | 1%
CC(=O)Oc1ccc(N2C(=O)C3C4C=CC(O4)C3C2=O)cc1 (centres undefined) | 1% | -3% | -5% | 13% | 5.6µM* | -3%
COc1ccc(CN(Cc2ccccc2)C(=O)c2ccccc2O)cc1 | · | ? | · | · | · | 4%
Cc1cccc(Cn2c(SCc3ccc(C(=O)N4CCCCCC4)cc3)nc3ccncc32)c1 | 13% | 23µM* | · | -9% | -17% | 0%
Cc1ccc(N2CCN(C(=O)c3cccn4c(=O)c5ccc(Cl)cc5nc34)CC2C)cc1 (centres undefined) | 8% | · | · | 2%[57.1 µM] | 18%[57.1 µM] | 7%
Cc1ccc(OCCCCn2c(CCNC(=O)C3CCCCC3)nc3ccccc32)cc1 | · | -1% | · | -5% | 0% | -4%
O=C(CSc1oc(-c2ccco2)nc1S(=O)(=O)c1ccccc1)NCC1CCCO1 (centres undefined) | 6% | · | -2% | -9% | ? | -1%
Cc1cccc(NC2=C/C(=N/S(=O)(=O)c3cccs3)c3ccccc3C2=O)c1 | 9% | ? | 0% | -13% | -15% | ?
CC1CCc2nc(NC(=O)c3ccc(S(=O)(=O)N4CCCc5ccccc54)cc3)sc2C1 (centres undefined) | 4% | 5.2µM* | -2% | -4%[57.1 µM] | 19% | 0%
CCCN1CNc2c(c(=O)[nH]c(=S)n2CCc2cccc(OC)c2)C1 | · | ? | · | 1% | 7% | 4%
O=C(O)c1ccc(Nc2ccc(Cl)c(Cl)c2)c([N+](=O)[O-])c1 | -3% | ? | 14µM* | -3% | -2% | ?
Cc1ccc(OC(C)c2nnc(N)s2)cc1Cl (centres undefined) | 2% | 16µM* | 5% | -10% | 0% | -5%
COc1ccc(NC(=O)N2CCC(C(=O)c3ccc(F)cc3)CC2)cc1 | 3% | -15% | 2% | 0% | 4% | 10%
COc1ccc(/C=C2/CCCC(CN(C)C)C2=O)cc1 (centres undefined) | 2% | 8% | · | 5%[57.1 µM] | ? | 0%
COc1ccc(NS(=O)(=O)c2ccc(Oc3ncccn3)cc2)cc1 | 2% | 21µM* | 2% | -11% | -13% | 0%
COc1ccc(CNC(=O)c2cnn(-c3ccc(OC)cc3)c2C2CCN(C(=O)OC(C)(C)C)CC2)cc1 | 12% | ? | · | -3% | 27% | -10%
CC(C)(C)n1ncc2c(=O)n(Cc3ccc(SC(F)(F)F)cc3)cnc21 | · | · | · | -14% | 7% | ·
SMILES | IDH1 R132H inh | Nrf2 inh | Mito fusion act | TrxR1 substrate | TrxR1 inh | A549 tox
CN(C)Cc1cc(C(C)(C)C)cc(C(C)(C)C)c1O | -2% | -5% | -4% | -7% | -12% | 6%
Cc1ccc(OCC(O)Cn2c3ccccc3c3ccccc32)cc1 (centres undefined) | 6% | ? | -26% | -6% | -1% | -28%
CCc1ccc(-n2nc3cc(C)c(NC(=O)c4cccc5ccccc45)cc3n2)cc1 | 1% | 18% | · | -1% | 3% | 1%
Cc1ccc(O)c(NC(=O)c2ccc(Br)c(S(=O)(=O)N3CCCCC3)c2)c1 | 0% | 5% | · | -10% | -12% | 6%
O=C1CSC(=S)N1/N=C/c1cc(Br)c(O)c(Br)c1 | -2% | 3% | 20% | -15% | 79µM* | -14%
COc1cc2ccccc2cc1C(=O)N1CC(C)CC(C)C1 (centres undefined) | 1% | 12µM* | 1% | -2% | 19% | -14%
COc1ccccc1-n1c(=S)sc2c(=O)n(Cc3ccco3)c(SC)nc21 | 0% | 8.2µM* | 26% | 1% | 3% | 2%
CCOC(=O)C1=C(O)c2ccccc2C(=O)/C1=C\c1ccc(CC)cc1 | 12% | ? | 11% | -19% | 10µM* | ?
COc1ccc(-c2nc3scc(CCNS(=O)(=O)c4cccc(C(C)=O)c4)n3n2)cc1 | 2% | · | · | 2%[57.1 µM] | 7%[57.1 µM] | -20%
COc1ccc(C(=O)CC2(O)C(=O)N(CCc3ccccc3)c3ccc(Br)cc32)cc1OC (centres undefined) | 4% | 23µM* | · | -3% | 30% | ?
Cc1cc(N2CCN(C)CC2)ccc1NC(=O)c1c2c(nc3ccccc13)CCN(Cc1ccccc1)C2 | 0% | 18µM* | 8% | -3% | 4% | 10µM*
O=C(NC1CCCCCC1)C(=S)N1CCOCC1 | 6% | 2% | -1% | 6%[57.1 µM] | -13%[57.1 µM] | -4%
CCC1CCCCN1C(=O)CSc1nc(-c2ccc(OC)cc2)cc(C(F)(F)F)n1 (centres undefined) | -6% | 21µM* | · | 6% | 27% | -6%
